# Sampled rows, rich in hits. Any-hit rate of the full collection: about 1.7%.
# Vc quorum ag: inducers of Vibrio cholerae quorum light production without autoinducers, primary screen, BH1578 luxS cqsA deficient, single point | activation, % at 18.7 µM | V. cholerae BH1578 lux reporter, luminescence, 6 h | 0.16% of 350,000 active; in the data active = activation mostly above about 9.7%, no sharp cut-off
# Sa RN4220 lethal: growth inhibition of S. aureus RN4220, primary screen, OD600; 16 h; inhibition, % (concentration not given with the values); 0.33% of 330,000 active; AID 1259311, 2017; in the data active = inhibition above about 85%;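 note: plate controls were untreated cells for no effect and reference antibiotic for full effect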
# Mtb hypoxia inh: PubChem AID 1159583; M. tuberculosis hypoxia-regulated fluorescent reporter, fluorescence; fluorescence inhibition, % (test concentration not listed); 0.1% of 300,000 active; in the data active = fluorescence inhibition mostly above about 23%, no sharp cut-off; inactive = mostly below about 17%
# ugtP null kill: growth inhibition of ugtP-null S. aureus, primary screen, RN4220 ugtP deletion, OD600. 16 h. growth inhibition, % (test concentration not listed). AID 1259309, 2017. 0.54% of 330,000 active; in the data active = growth inhibition above about 68%;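 note: plate controls were untreated wells for no effect and antibiotic for full effect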
# CCHFV vOTU inh: CCHFV vOTU protease inhibitors, primary screen, biochemical, Pep-AMC substrate, fluorescence; Crimean-Congo hemorrhagic fever virus L polyprotein viral ovarian tumor (vOTU) protease …; 0.55% of 370,000 active; inhibition, % at 11.5 µM; in the data active = inhibition above about 30%; note: 0% = vehicle wells with enzyme and 100% = no enzyme wells
# PfHsp40 yeast: rescue of yeast from PfHsp40 toxicity, primary screen, S. cerevisiae, ATP luminescence | S. cerevisiae expressing PfHsp40, growth rescue | growth rescue, % at 12.5 µM | 0.68% of 340,000 active | AID 504582, 2011; in the data active = growth rescue above about 28%, passing the limit was not always enough;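 note: yeast W303a lacking pdr1 and pdr3 grown in galactose medium; growth measured after three days at 30 °C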
# Starred values were filed as active, the others as inactive; i = inactive; ? = inconclusive; · = not tested or not shown.
SMILES,Vc quorum ag,Sa RN4220 lethal,Mtb hypoxia inh,ugtP null kill,CCHFV vOTU inh,PfHsp40 yeast
CCOC(=O)C1CCCN(C2CC(=O)N(c3cccc(C(F)(F)F)c3)C2=O)C1 (stereo not given),i,6.2,6.7,6.9,-1.4,44.2*
O=C(NN=Cc1ccc(Br)s1)c1ccccc1[N+](=O)[O-],·,4.1,3.1,-7.2,·,·
O=C(Nc1nnc(-c2ccc(F)cc2)o1)c1cc(Cl)sc1Cl,-0.3,99.6*,6.3,99.5*,-7.5,-0.7
CCC1CCCCN1S(=O)(=O)c1ccc(C(=O)Nc2nnc(-c3ccccc3Cl)o2)cc1 (stereo not given),0.4,98.9*,4.7,98.3*,·,0.3
N#C/C(=C\c1ccc([N+](=O)[O-])o1)c1nc2ccccc2[nH]1,·,99.9*,·,100.1*,-3.5,·
C=CS(=O)(=O)c1sc(Cl)c(N2CCOCC2)c1[N+](=O)[O-],-0.9,2.7,-3.0,-0.9,-1.2,481.9*
COc1c(N2C[C@@H]3CCCN[C@@H]3C2)c(F)cc2c(=O)c(C(=O)O)cn(C3CC3)c12,-0.6,·,·,·,-111.8,-1.5
CC(CC(=O)NCc1ccccc1)=NNC(N)=S,·,-1.3,-7.3,-3.8,·,·
CCCN(CC(=O)Nc1cc(Cl)cc(Cl)c1)CC(=O)Nc1ccc(F)c(F)c1F,i,88.7*,12.3,91.4*,23.8,2.3
COc1cc(/C=C/c2nc3ccccc3c(=O)n2-c2cccc(O)c2)ccc1O,-0.6,98.9*,3.6,99.5*,1.9,-1.1
Cc1ccc(OCCCC(=O)Nc2ccc(S(=O)(=O)N3CCOCC3)cc2)cc1,i,1.9,30.4*,4.6,-7.5,0.6
C=CCNC(=O)C=Cc1cccs1,·,4.4,·,6.1,·,·
CCCCCCOC(=O)CCn1[nH]c(=O)c2ccccc2c1=O,-0.3,3.6,·,3.2,6.5,136.4*
CC1(C)C(O)CC[C@@]2(C)C1CC[C@]1(C)C2C(O)C=C2C3C[C@@](C)(CO)CC[C@]3(C)CC[C@@]21C (stereo not given in full),·,-5.3,0.0,3.1,·,·
Cc1ccc(NC(=O)c2ccc(Cl)c(NC(=O)c3cccs3)c2)cc1,-0.6,7.8,1.8,2.6,7.2,35.5*
O=C(Nc1nnc(C2=COCCO2)o1)c1cccc(Br)c1,0.7,91.5*,2.7,99.0*,16.0,59.0*
COc1ccc(C=NNC(=O)CC(=O)NCc2cccnc2)cc1,·,-11.7,1.6,-4.9,·,·
COC(=O)[C@]1(CC(C)C)NC(c2ccc(SC3CCCCC3)c(OC)c2)C2C(=O)N(C)C(=O)C21 (stereo not given in full),·,4.2,10.5,7.9,·,·
COc1ccccc1C(=O)Nc1cccc(NC(=O)c2ccccc2C)c1,-0.2,·,·,·,-3.8,2.1
Cn1c(CNc2ccc(Cl)cc2)nnc1SCc1ccccc1,-0.3,-7.8,8.6,-3.0,-4.8,142.6*
COc1cc(C(=O)NN=c2sc3ccccc3n2C)cc(OC)c1OC,·,6.8,1.5,3.2,·,·
O=c1c2ccccc2sn1-c1ccccc1,5.0,83.5,8.1,93.9*,12.9,-1.1
C/C(=N\Nc1ccc([N+](=O)[O-])cc1)c1ccc(O)cc1,i,·,·,·,23.4,180.0*
O=c1[nH]c(CN2CCN(S(=O)(=O)/C=C/c3ccccc3)CC2)nc2cc(Cl)ccc12,i,0.5,-0.7,2.8,-1.8,97.3*
Cc1ccc(CSc2nnc(C(F)(F)F)n2Cc2ccc(F)cc2)cc1,-2.2,2.7,5.8,-3.5,·,38.3*
SMILES,Vc quorum ag,Sa RN4220 lethal,Mtb hypoxia inh,ugtP null kill,CCHFV vOTU inh,PfHsp40 yeast
Cc1ccc(S(=O)(=O)N2CCN(C(=O)CCn3cncn3)CC2)cc1,-0.1,-0.5,-6.2,2.8,-8.4,-1.3
O=C(/C=C/c1ccccc1Cl)c1ccccc(=O)c1O,-0.2,20.4,7.8,-10.8,-12.5,64.0*
COc1ccc2nc(NC(=S)N(C)C)sc2c1,i,2.8,7.9,1.5,21.9,99.1*
Brc1ccccc1/C=N/Nc1ccc2ccccc2n1,-0.3,·,·,·,-7.6,4.8
O=C(Nc1ccccc1OC(F)F)c1ccccc1,-2.5,1.1,10.7,-0.4,-12.1,0.2
COCc1cc(CN2CCN(C)CC2)c(O)c2ncccc12,-0.4,4.1,19.8,3.5,-0.4,1.2
CC(NC(=O)c1cn(C)c2ccc(S(=O)(=O)N3CCCC3)cc2c1=O)c1ccc2c(c1)OCCO2 (stereo not given),i,0.9,17.3,3.2,-2.0,42.4*
CCN1C(=NCCOC)NC(CCc2ccccc2)C(C(=O)OC)C1C (stereo not given),·,3.1,8.4,-7.2,·,·
C[C@H](NC(=O)OC(C)(C)C)C(=O)NN=Cc1cccc2nccnc12,·,5.6,-8.4,1.3,·,·
Cc1c(C(=O)Nc2ccc3c(c2)OCCO3)sc2nc(-c3ccccc3)cn12,-0.5,15.3,8.8,-7.1,-0.6,144.9*
C(=NNCc1ccccc1)c1ccc2ncccc2c1,·,-3.8,-15.9,8.4,·,·
Cc1ccc(C)c(S(=O)(=O)N(C(=O)c2ccncc2)c2ccc(OC(=O)c3ccncc3)cc2)c1,-1.4,1.7,4.8,4.7,1.0,?
CCCc1ccc(-c2cc(C(=O)NN=Cc3ccc([N+](=O)[O-])o3)c3ccccc3n2)cc1,·,108.5*,·,99.1*,·,·
NS(=O)(=O)c1ccc(N=Nc2c(O)[nH]c(=S)[nH]c2=O)cc1,-0.8,·,·,·,3.8,-0.9
O=C(Nc1nnc(SCc2ccc(F)cc2)s1)c1cccnc1Cl,0.3,-5.7,7.7,5.3,3.7,-1.3
O=C(c1cnn(-c2ccccc2)c1)c1cc(Br)ccc1O,-2.7,5.1,3.1,4.1,-2.5,-0.9
CC1(C)SC2C(NC(=O)C3(N)CCCCC3)C(=O)N2C1C(=O)O (stereo not given),i,100.4*,21.4,100.6*,2.6,0.7
Cc1ccc(C=Nc2sc3c(c2C#N)CCC3)s1,·,4.7,·,5.9,·,·
CC(CC(=O)NCCCN1CCOCC1)=NNC(=O)COc1cccc2ccccc12,·,7.6,11.0,7.8,·,·

# Screens deposited in PubChem by several laboratories.
